Bioassay records: PubChem BioAssay, several laboratories
GAA850 FXN act: FXN promoter activators, primary screen, cell-based, luciferase luminescence, HEK293 lucGAA850; HEK293 lucGAA850 FXN promoter luciferase reporter, 24 h; percent of 10 µM SAHA response; AID 540364, 2011; hit rate 0.56% among 360,000; activation, % at 6 µM;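 active = activation above the average of all compounds screened plus 3 SD, cutoff fixed separately per campaign, cut at about 7.5% in these data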;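 note: 0% = DMSO wells and 100% = 10 µM SAHA wells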
GalR3 antag: GalR3 antagonists in HEK293 cells, primary screen, cell-based, fluorescence readout. HEK293 GalR3-CNG cAMP membrane potential fluorescence; galR3 body fused to GalR1 C-terminus. inhibition, % at 3 µM. hit rate 0.44% among 360,000;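 active = inhibition above the screen-wide average plus 3 SD, cut at about 13% in these data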;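 note: forskolin and galanin both at EC90 stimulate the cells; cAMP rise reported by CNG channel membrane potential dye signal; 0% = forskolin plus galanin with DMSO and 100% = forskolin alone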
Target sequence (O60755 1-299 limits assumed): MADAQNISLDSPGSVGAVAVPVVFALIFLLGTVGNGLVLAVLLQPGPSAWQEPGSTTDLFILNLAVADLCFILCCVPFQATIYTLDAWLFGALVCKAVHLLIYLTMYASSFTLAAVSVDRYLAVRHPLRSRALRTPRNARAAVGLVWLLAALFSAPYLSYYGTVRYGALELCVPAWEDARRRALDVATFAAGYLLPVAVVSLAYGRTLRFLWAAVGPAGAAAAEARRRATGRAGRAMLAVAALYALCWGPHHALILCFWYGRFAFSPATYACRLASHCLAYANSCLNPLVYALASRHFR
HIF activator: HIF pathway transcriptional activators, primary screen, cell-based, U2OS HRE-luciferase, luminescence | activation, % at 7.5 µM (by protocol) | hit rate 0.32% among 300,000 | U2OS HRE-luciferase reporter; normalized: DMSO 0%, desferrioxamine 100%;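 active = mean activation of at least 10% of the iron chelator positive control signal, with at least half of replicates also reaching 10%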
Hsp70 activator: Hsp70 transcriptional activators, primary screen, cell-based, HeLa, Hsp70 promoter luciferase, luminescence, 10 µM. hit rate 0.04% among 200,000. AID 1203, 2008. activation, % at 10 µM. HeLa Hsp70 promoter luciferase reporter; scaled: vehicle 0, proteasome-inhibitor control 100%;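 active = activation above the mean across all tested compounds plus 3 SD, cutoff set per campaign, cut at about 5.5% in these data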;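 note: 100% = MG132 at 30 µM as the positive control and 0% = DMSO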
SMARCA2 act: SMARCA2 (BRM) function activators, primary screen, cell-based, luminescence, high throughput; MG213 cells, MMTV-luciferase reporter, dexamethasone, overnight; activation, % at 9.1 µM; hit rate 1% among 370,000; AID 652017, 2013; in the data active = activation above about 7.8%;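 note: 0% = vehicle wells and 100% = reference activator wells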
SMARCA2 act conf: SMARCA2 (BRM) function activators, confirmation, cell-based, luminescence, triplicate; activation, % at 9.1 µM; shares compounds with SMARCA2 act; MG213 cells, MMTV-luciferase with dexamethasone, overnight; MG213 cells expressing E1A, Rb sequestered; DMSO wells 0%, reference activator 100%; hit rate 30% among 3,500;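 active = activation above its plate's cutoff, the mean activation of tested wells plus 3 SD, cut at about 7.9% in these data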
GAL4-VP16 Luc: GAL4-VP16 luciferase reporter activation, counter-screen for SMARCA2 (BRM) activator project, cell-based, pG5luc, luminescence, high throughput. hit rate 41% among 3,500. AID 686939, 2013. shares compounds with SMARCA2 act. HEK293 GAL4-VP16 pG5luc reporter; scaled: DMSO wells 0%, SAHA wells 100%. activation, % at 9.1 µM;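 active = activation above the solvent-only control well mean plus 3 SD, averaged across control plates, cut at about 5.2% in these data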
The depositor's hits bear a star; . = not tested or not shown. An excerpt weighted towards active compounds, which were near 2.2% of everything screened.

SMILES	GAA850 FXN act	GalR3 antag	HIF activator	Hsp70 activator	SMARCA2 act	SMARCA2 act conf	GAL4-VP16 Luc
O=C(COC(=O)Cc1c(F)cccc1Cl)NC(=O)c1ccccc1	-1	-2	1	.	2	.	.
O=C(COC(=O)c1cccc(NC(=O)c2ccco2)c1)c1ccc(Br)cc1	4	-6	2	0	8.1*	9.5*	4
COc1ccc(C(c2nnnn2C(C)(C)C)N2CCN(c3nc4ccccc4s3)CC2)cc1 (stereo not given)	0	-4	-1	0	9.2*	-1	1
Cc1cccc(-c2cccc3c4c([nH]c23)[C@@H]2C[C@H]3[C@@H](CN2CC4)[C@H](C)ON3C)c1	.	.	.	.	-3	.	.
CCN1Cc2nnn(Cc3ccccc3)c2-c2cc(F)ccc2S1(=O)=O	.	.	.	.	-4	.	.
Cn1ncc2c(Nc3ccc(O)cc3)nc(Cl)nc21	2	-11	1	.	18*	5	2
COCCNC(=O)c1noc2c1CCc1cc(OC)ccc1-2	1	3	3	0	2	.	.
COCC(=O)N(C)[C@H]1C[C@H]2c3[nH]c4c(-c5ccc6c(c5)OCO6)cccc4c3CCN2C(=O)[C@H]1[C@H](C)O	.	.	.	.	0	.	.
CCCC[C@H]1C2CC(OC(=O)Nc3cccc(Cl)c3)C(C2)[C@H]2CCCCN21 (stereo not given in full)	.	.	.	.	-3	.	.
COc1ccc(C(=O)CSc2nnc(-c3cccnc3)n2-c2ccc(C)cc2)cc1	.	.	.	.	-3	.	.
Cn1c(NC(=O)c2ccccc2)nc(Cc2ccccc2)c1-c1ccccc1	.	.	.	.	-4	.	.
Cc1cc(O)c(NC(=O)c2ccco2)cc1C	1	-4	1	0	8.9*	0	5
CC(C)CN1C(=O)[C@@]2(CC(=O)N(C)C2c2ccccc2)c2cc(-n3cc(CCCC#N)nn3)ccc21 (stereo not given in full)	.	.	.	.	-3	.	.
COc1ccccc1OCc1cc(C(=O)N(C)CCC2CCCCO2)no1 (stereo not given)	0	1	3	.	11*	6	11*
O=c1oc(-c2ccccc2)nc2sc3c(c12)CCCC3	2	-4	8	0	1	.	.
CCOC(=O)CNC(=S)N1CCn2c(nc3ccccc32)C1	3	-6	0	0	9.8*	-2	0
Cc1cc(/C(N)=N/OC(=O)c2ccccc2Cl)no1	0	-2	.	.	8.6*	12*	11*
COC(=O)C1CN(C2CCCC2)CCS(=O)(=O)N1Cc1ccc(OC)cc1 (stereo not given)	.	.	.	.	1	.	.
O=C(N/N=C/c1c(-c2ccccc2)[nH]c2ccccc12)c1cccnc1	-4	3	3	0	0	.	.
CCCCN1CCN(C(=O)c2cn(C(C)c3ccccc3)nn2)CC1 (stereo not given)	.	.	.	.	-4	.	.
CCOc1ccc2nc(NC(=O)COC)sc2c1	7	-4	1	0	8.0*	15*	13*
CC(=NNC(=O)CSc1nnc(-c2ccc(C(C)(C)C)cc2)n1-c1ccccc1)c1cccc2ccccc12	.	.	.	.	-5	.	.
O=C(NC(C(=O)N/N=C/c1ccncc1)c1n[nH]c(=O)c2ccccc12)c1ccccc1 (stereo not given)	1	-4	0	.	-2	.	.
O=C(/C=C/c1ccco1)Nc1ccc(-c2nc3ccccc3[nH]2)cc1	3	3	3	0	0	.	.
COC(=O)[C@]12C[C@H](CC(=O)NCc3cccc4ccccc34)C(=O)N(CCc3ccc(OC)c(OC)c3)C1=C[C@H](C(C)(C)C)O[C@@H]2C	.	-7	.	.	1	.	.
SMILES	GAA850 FXN act	GalR3 antag	HIF activator	Hsp70 activator	SMARCA2 act	SMARCA2 act conf	GAL4-VP16 Luc
C=C1C(=O)[C@]23C[C@H]1CC[C@H]2[C@]1(C)[C@@H](OC(C)=O)CC[C@@](C)(C(=O)O)[C@H]1C[C@@H]3O	.	-2	.	.	34*	9.1*	-2
Cc1cc(C)n2nc(-c3ccc(Cl)cc3)cc2n1	4	-5	1	.	6	.	.
O=C(CN(Cc1ccco1)C(=O)Cn1nnc(-c2ccc(F)cc2)n1)NC1CCCC1	0	3	0	0	-6	.	.
CC(=O)CC1OC(=O)C(Br)=C1NCc1ccccc1 (stereo not given)	-2	1	0	0	13*	-4	3
O=C(Nc1ncc(Cc2ccccc2)s1)C1CCCO1 (stereo not given)	2	0	0	0	12*	11*	8.6*
Cc1ccc(CNc2nc(N)c([N+](=O)[O-])c(NCc3ccccc3)n2)cc1	0	-12	-1	0	2	.	.
CCC(C)N(C(=O)c1oc(=O)c2ccccc2c1-c1ccc(C)cc1)C(C)CC (stereo not given)	.	.	.	.	-6	.	.
C/C(=N/NC(=O)c1ccco1)c1cccc(NC(=O)c2ccc(C)o2)c1	4	3	4	0	8.8*	-1	3
CCc1ccc(NC(=O)CNC(=O)Cn2ccc3ccccc3c2=O)cc1	-1	-9	0	.	9.1*	0	2
O=C1C=CC(=O)N1c1ccc2c(c1)Cc1cc(F)ccc1-2	-1	-3	.	.	0	.	.
CN(C)C(=S)NC(=S)Nc1ccc2ccccc2c1	17*	-3	.	.	17*	-11	34*
C/C(=N\NC(=O)c1ccn(C)n1)c1cccc(NC(=O)c2ccc(C)s2)c1	2	-1	3	0	16*	8.0*	6.0*
COc1ccc(C2=NOC(C(=O)Nc3cc(Br)ccc3O)C2)cc1OC (stereo not given)	2	-6	0	0	8.6*	0	-1
O=c1c2cc3cccnc3nc2ncn1Cc1cccs1	.	.	.	.	0	.	.
CCNC(=O)COc1ccc(CC)cc1	3	-4	1	0	8.1*	8.0*	2
Cc1ccc(S(=O)(=O)NCC(=O)NCc2ccncc2)cc1	1	3	0	0	2	.	.
CCOC(=O)Cn1cnc(-c2ccc([N+](=O)[O-])cc2)c1	5	-11	0	0	8.8*	8	5.8*
S=C1SCN(Cc2ccccc2)CN1Cc1ccccc1	-3	-7	2	.	3	.	.
COc1ccc(C(C#N)N2N=C(c3ccccc3)CC2c2ccccc2)cc1OC (stereo not given)	7	-4	2	0	13*	7	4
CCOC(=O)C1(Cc2cccc(OC)c2)CCN(CC(O)CO)CC1 (stereo not given)	-1	-6	0	.	-1	.	.
C/C(=N/NC(=O)c1ccc(Br)o1)c1cccc(NC(=O)c2ccc(C)o2)c1	6	-11	2	0	13*	0	3
